# Only some compounds are listed: those with a hit (about 4% of all), similar ones and a draw of the others.
# Glioma ERSR ind: qHTS for Inducers of the Endoplasmic Reticulum Stress Response (ERSR) in Human Glioma: qHTS. U87-MG GRP78 promoter luciferase reporter, 16 h. Potency, µM, without a hit: top-dose activation, hits mostly activators. 0.02% of 420,000 active. AID 602332, 2012; active = well fitted activation curve with a large enough effect; note: potency is the fitted concentration of half-maximal effect; series mostly up to about 76 µM; % of control where 0% means no effect; nearly all actives have a fitted effect of over 35% in size
#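 Stably transfected U87-MG human glioma cells carrying a GRP78-based luminescent sensor were seeded at 1000 cells/well, pin-dosed with compounds and incubated 16 h. Luciferase reagent was then added, and end-point luminescence was read after 10 min at room temperature.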
# TRHR agonist: qHTS for Small Molecule Agonists and Allosteric Enhancers of Human TRH Receptor: Primary Screen for Agonists | Thyrotropin-releasing hormone receptor (Homo sapiens), P34981 | TRHR cells, calcium flux fluo-8, FDSS agonist mode | activation, % at 2 µM | 0.18% of 360,000 active | AID 493084, 2011; note: 0% is about no effect
#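 Steps: seed TRHR cells overnight; add fluo-8 no-wash Ca dye, RT 30 min–1.5 h; record 10 s baseline; pin-transfer compounds; monitor fluorescence 1 cycle/s for the agonist window. Calcium increases flag candidate agonists.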
# D1 agonist: Allosteric Agonists of the Human D1 Dopamine Receptor: qHTS; HEK293 T-REx D1 cells, calcium flux, agonist mode; 1% of 360,000 active; AID 504660, 2011; activation, % at 2 µM; D(1A) dopamine receptor (Homo sapiens), P21728; note: 0% is about no effect
# Target sequence (P21728 whole entry, looked up): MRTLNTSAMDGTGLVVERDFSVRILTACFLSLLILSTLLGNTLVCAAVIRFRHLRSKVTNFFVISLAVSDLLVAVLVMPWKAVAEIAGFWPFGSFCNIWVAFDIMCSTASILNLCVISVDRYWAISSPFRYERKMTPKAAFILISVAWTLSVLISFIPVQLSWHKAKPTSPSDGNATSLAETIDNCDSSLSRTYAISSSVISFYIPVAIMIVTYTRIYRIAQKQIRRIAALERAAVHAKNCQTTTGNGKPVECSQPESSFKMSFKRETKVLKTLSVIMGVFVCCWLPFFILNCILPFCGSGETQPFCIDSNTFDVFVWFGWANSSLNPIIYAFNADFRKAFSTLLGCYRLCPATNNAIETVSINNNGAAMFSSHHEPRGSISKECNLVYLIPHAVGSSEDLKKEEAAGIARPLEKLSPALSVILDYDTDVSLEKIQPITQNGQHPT
#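 Agonism was scored from calcium flux recorded over 180 s (1 read/s) after pintool compound addition, following a 10-cycle baseline. Cells were inducible force-coupled HEK293 TREx D1, plated overnight at 30 C and loaded with no-wash calcium dye.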
# D1 antag: Antagonist of Human D 1 Dopamine Receptor: qHTS; 3.2% of 360,000 active; activity change, negative = inhibition, % at 10 µM; AID 504652, 2011; HEK293 TREx D1 cells, calcium flux, dopamine EC80; stronger effect = lower value; D(1A) dopamine receptor (Homo sapiens), P21728; in the data active = activity change below about -30%; note: % is set by controls: 0 for no effect and ±100 for the full control effect
#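 Calcium flux readout: force-coupled, inducible Hek293 Trex D1 line, cells induced overnight at 30 C with tetracycline, dye-loaded 30–90 min at RT. Antagonism scored against EC80 dopamine challenge given 180 s after compound.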
# D1 PAM: Potentiators of Human D1 Dopamine Receptor: qHTS | D(1A) dopamine receptor (Homo sapiens), P21728 | HEK293 TREx D1 cells, calcium flux, dopamine EC20 potentiation | potentiation, % at 10 µM | 0.036% of 360,000 active; in the data active = potentiation above about 30%; note: 0% is about no effect
# TRHR enhancer: qHTS for Small Molecule Agonists and Allosteric Enhancers of Human TRH Receptor: Primary Screen for Enhancers | TRHR cells, fluo-8 calcium fluorescence, EC20 TRH enhancement | enhancement, % at 2 µM | 0.66% of 360,000 active | AID 493056, 2011; in the data active = enhancement above about 30%; note: 0% is about no effect
#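 TRHR-expressing cells loaded with fluo-8 calcium dye were read kinetically (ex 480/em 530) during compound addition, then stimulated with an EC20 of TRH (10 nM final). Enhancement of the Gq-mediated intracellular calcium response was scored.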
# * = called active by the depositor; u = inconclusive; x = no result given. Cut-off read from the data, not from the text of the source, unless noted: active = activation above about 30%; inactive = the rest.
SMILES,Glioma ERSR ind,TRHR agonist,D1 agonist,D1 antag,D1 PAM,TRHR enhancer
Cc1ccc(Nc2cc(C)c3c(O)cccc3n2)cc1C,u,10,35*,-49*,-18,-1
O=C(Nc1nc(-c2cccs2)cs1)C1=COCCO1,2%,-1,0,-82*,-5,18
C/C(=N/NC(=O)CNC(=O)c1ccncc1)c1ccc(Cl)cc1,-5%,0,3,-6,4,-5
CCOC(=O)CC(NC(=O)Cn1nnc(-c2ccccc2F)n1)c1ccc(OC)cc1 (configuration not stated),3%,1,13,16,-4,2
CC(c1ccccc1)C(CC(=O)O)C(=O)NC1CCCCC1 (configuration not stated),-4%,-1,1,-31*,-4,-3
Cc1[nH]c2ccccc2c1NC(=O)CN1CCN(c2cccc(C(F)(F)F)c2)CC1,-5%,1,7,4,-2,10
CC(=O)c1cccc(NC(=O)c2ccc(C)o2)c1,3%,0,2,0,-1,27
COC(=O)c1[nH]c2cc(OC)ccc2c1NC(=O)CCN1CCN(Cc2ccc3c(c2)OCO3)CC1,-3%,-1,0,-86*,13,-2
COC(=O)c1ccc(NC(=O)CSc2nc3ccc(OC)cc3[nH]2)cc1,0%,-2,17,-57*,-4,2
COc1ccc(C(=O)NC2CC2)cc1OC1CCN(Cc2ccc(F)c(F)c2)CC1,-4%,0,4,-1,-8,-1
CSc1ccc(CN(C)C(=O)C(c2ccccc2)c2ccccc2)cc1,-2%,3,15,-3,-3,2
CN(Cc1ccc(F)cc1)C(=O)c1ccc(NS(=O)(=O)c2ccc3[nH]c(=O)[nH]c3c2)cc1,-6%,0,4,23,-2,1
Fc1c(F)c(C(F)(F)F)c(F)c(F)c1N/N=C\c1cccs1,1%,2,12,-34*,-4,-4
Cc1cccc(C)c1NC(=O)CN(C)CC(=O)Nc1cc(Cl)ccc1C#N,-2%,0,6,-4,7,34*
O=C(Nc1cccc(CNCCc2c[nH]c3ccccc23)c1)c1ccccc1Cl,-5%,1,32*,-41*,-7,0
CCOC(=O)c1c(NC(=S)NNS(=O)(=O)c2ccc(Br)cc2)sc2c1CCCCC2,-3%,1,11,-33*,-7,-18
COc1ccc(OC)c(CNc2ncc(-c3ccc(F)cc3)n2C)c1,-3%,-1,5,-55*,-13,-2
CC(C)n1cc(/C=C2/NC(=O)N(c3cccc(Cl)c3)C2=O)c2ccccc21,-7%,1,0,-53*,-10,-3
CN1/C(=C\C=C2/SC(=S)NC2=O)C(C)(C)c2ccccc21,-3%,83*,436*,-29,12,1
CC(=O)NCC1CCCN(Cc2cn(-c3ccccc3F)nc2-c2cc(C)sc2C)C1 (configuration not stated),-6%,0,3,0,2,4
Nc1nc(SCC(=O)Nc2cccc(C(F)(F)F)c2)n[nH]1,-1%,-1,1,-12,-3,-2
CC(=O)c1cccc(NC(=O)COc2nsnc2N2CCOCC2)c1,-2%,1,6,-35*,-5,-3
Cc1cc2c(cc1NC(=O)c1ccc(C(C)(C)C)cc1)n(C)c(=O)c(=O)n2C,0%,-1,0,3,1,0
Cc1cc(C)cc(OC(=O)CCN2C(=O)C3C4C=CC(C5CC45)C3C2=O)c1 (configuration not stated),-4%,-2,0,4,0,0
CCOc1cc(C(C(=O)NCC2CCCO2)N(C(=O)Cn2nnc3ccccc32)c2ccc(NC(C)=O)cc2)ccc1O (configuration not stated),-3%,0,1,17,-2,9
SMILES,Glioma ERSR ind,TRHR agonist,D1 agonist,D1 antag,D1 PAM,TRHR enhancer
O=C(NNC(=O)C1CCN(C(=O)Nc2ccccc2)CC1)c1ccc(F)cc1,-3%,1,1,6,-2,-9
CN(C)c1nc(SCC#N)nc(N(C)C)n1,-2%,0,0,-74*,-8,-4
C[C@@H]1CN([C@@H](C)CO)S(=O)(=O)c2ccc(C#CC(C)(C)O)cc2O[C@H]1CN(C)C(=O)C1CCCCC1,-5%,x,x,x,x,x
CN(C)c1nc(C#N)nc(N(C)C)n1,0%,0,-2,-2,-4,33*
Cc1ccc(-n2ncc3c2CC(C)(C)CC3NC(=O)c2ccccn2)cc1 (configuration not stated),6%,1,1,-76*,-3,15
CC(C)n1cc(/C=C2\NC(=O)N(c3cccc(Cl)c3)C2=O)c2ccccc21,-4%,1,2,-68*,-10,-3
Cc1c(C(=O)O)sc2nc(-c3cccs3)cc(C(F)(F)F)c12,2%,-1,2,-11,3,1
CCOc1cc(NC(=S)NC)c(OCC)cc1NC(=O)c1cccs1,-2%,0,3,7,-3,1
C=C(C)COc1ccc(C2NC(=O)c3ccccc3O2)cc1OCC (configuration not stated),-4%,0,4,-49*,-13,0
CC(COc1ccccc1)N1CCC(CO)(CCc2ccccc2)CC1 (configuration not stated),-2%,1,35*,9,-6,0
O=C(OCc1ccccc1Cl)c1ccc(-c2nnn(Cc3ccccc3)n2)cc1,x,3,3,-1,-3,-6
COc1ccc(O)c(/C=C2/SC(=S)N(Cc3ccccc3)C2=O)c1,-4%,16,40*,-5,-1,-5
COc1ccc(N2CCN(CCNC(=O)Nc3ccc(C)c(Cl)c3)CC2)cc1,-2%,0,31*,-12,0,9
O=C(NN=Cc1ccc(O)cc1)c1ccccc1NS(=O)(=O)c1cccs1,1%,x,x,x,x,x
COc1ccc([C@H]2CC(=O)C=C(c3ccccc3)C2)cc1OC,-2%,-1,-1,-26,-4,2
Cc1nn(Cc2cccc(C(=O)Nc3ccn(Cc4c(F)c(F)cc(F)c4F)n3)c2)c(C)c1[N+](=O)[O-],2%,0,0,-12,4,-5
CCOc1ccc(C(=O)NC(Cc2ccccc2)C(=O)OC)cc1 (configuration not stated),9%,0,-2,-32*,-3,-3
